These results are taken from PubChem BioAssay (Tox21).

Assay [1] can be described thus: qHTS assay to identify small molecule antagonists of the glucocorticoid receptor (GR) signaling pathway - cell viability counter screen (AID 720693). Further: nearly all actives have a fitted effect of over 55% in size.
Assay [2] is described as follows: qHTS assay for identifying genotoxic compounds that show differential cytotoxicity against isogenic chicken DT40 cell lines with known DNA damage response pathways - Rev3 mutant cell line (AID 743014). Further: nearly all actives have a fitted effect of over 55% in size. Further: potency means the concentration at half of the fitted maximal effect.
Assay [3] can be described thus: qHTS assay to identify small molecule antagonists of the androgen receptor (AR) signaling pathway - cell viability counter screen (AID 743033; further: nearly all actives have a fitted effect of over 45% in size; further: potency means the concentration at half of the fitted maximal effect).
The target of assay [4] is Androgen receptor (Homo sapiens) (UniProt P10275). As to the kind of experiment: qHTS assay to identify small molecule agonists of the androgen receptor (AR) signaling pathway using the MDA cell line (AID 743040; further: nearly all actives have a fitted effect of over 20% in size; further: potency means the concentration at half of the fitted maximal effect). Put shortly:
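Luciferase read-out, ONE-Glo, 30 min RT. Cells: MDA-kb2 AR-luc, MMTV promoter with AR and GR response elements. Compound exposure 16 h, 37C, 0% CO2, after 5 h pre-incubation. qHTS agonist mode.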
On the technique in general: Quantitative high-throughput screening tests each substance at several concentrations.

A short description of assay [5]: qHTS assay to identify small molecule antagonists of the androgen receptor (AR) signaling pathway using the MDA cell line - cell viability counter screen (AID 743041; further: nearly all actives have a fitted effect of over 45% in size; further: potency means the concentration at half of the fitted maximal effect). In outline: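 Cytotoxicity counter screen: MDA-kb2 AR-luc cells, compound + R1881, 16 h, 37C, 0% CO2; CellTiter-Fluor added at 15.5 h, fluorescence read after 30 min.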
The nature of assay [6]: qHTS assay to identify small molecule antagonists of the thyroid receptor (TR) signaling pathway - cell viability counter screen (AID 743064). Further: nearly all actives have a fitted effect of over 50% in size. Further: potency means the concentration at half of the fitted maximal effect. Put shortly: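 In-well cytotoxicity read by CellTiter-Fluor (30 min, 37 C) following 23.5 h exposure of GH3 cells bearing a TRE-luciferase sensor. Compounds were added alongside 1 nM (final) T3 to drive TR transactivation.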
Assay [7] can be described thus: qHTS assay to identify small molecule antagonists of the thyroid receptor (TR) signaling pathway (AID 743065). Further: nearly all actives have a fitted effect of over 55% in size. Further: potency means the concentration at half of the fitted maximal effect. Put shortly:
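GH3.TRE-Luc rat pituitary cells (two TREs driving luciferase) were dosed with compound, then stimulated with 1 nM T3 (final) for 23.5 h at 37 C. ONE-Glo luminescence was the read-out, with CellTiter-Fluor fluorescence as the cytotoxicity counter-screen.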

In assay [8] the test system is thyroid hormone receptor (rat, GH3 cells). As to the kind of experiment: qHTS assay to identify small molecule agonists of the thyroid receptor (TR) signaling pathway (AID 743066; calls by dose curve).
A short description of assay [9]: qHTS assay to identify small molecule antagonists of the estrogen receptor alpha (ER-alpha) signaling pathway - cell viability counter screen (AID 743074; calls by dose curve;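 further: HEK293 cells carrying ER-alpha-UAS-bla reporter stimulated with 17beta-estradiol; nearly all actives have a fitted effect of over 45% in size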).
For assay [10], the target named is Estrogen receptor (Homo sapiens) (UniProt P03372). As to the kind of experiment: qHTS assay to identify small molecule agonists of the estrogen receptor alpha (ER-alpha) signaling pathway (AID 743075; calls by dose curve;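 further: HEK293 GripTite cells with ER-alpha and UAS-driven beta-lactamase reporter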; further: potency means the concentration at half of the fitted maximal effect).
Estrogen receptor (Homo sapiens), sequence (P03372 whole entry, looked up): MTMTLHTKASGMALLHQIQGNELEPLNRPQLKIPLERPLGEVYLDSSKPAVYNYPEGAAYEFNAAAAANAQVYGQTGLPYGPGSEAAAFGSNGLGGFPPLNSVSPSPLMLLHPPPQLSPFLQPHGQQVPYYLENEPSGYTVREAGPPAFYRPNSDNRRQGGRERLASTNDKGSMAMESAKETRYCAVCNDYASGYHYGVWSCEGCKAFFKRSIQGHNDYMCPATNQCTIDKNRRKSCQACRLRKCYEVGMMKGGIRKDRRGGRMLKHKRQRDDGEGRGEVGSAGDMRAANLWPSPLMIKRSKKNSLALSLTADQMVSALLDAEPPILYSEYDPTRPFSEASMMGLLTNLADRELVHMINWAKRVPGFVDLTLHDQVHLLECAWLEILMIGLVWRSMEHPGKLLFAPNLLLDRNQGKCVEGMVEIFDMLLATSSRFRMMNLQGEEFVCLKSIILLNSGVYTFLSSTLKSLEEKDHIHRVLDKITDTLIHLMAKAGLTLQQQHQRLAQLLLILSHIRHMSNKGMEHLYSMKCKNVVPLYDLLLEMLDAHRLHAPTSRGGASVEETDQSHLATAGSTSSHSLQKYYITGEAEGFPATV
Assay [11] can be described thus: qHTS assay to identify small molecule antagonists of the estrogen receptor alpha (ER-alpha) signaling pathway using the BG1 cell line - cell viability counter screen (AID 743081).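 Further: compound given together with 17beta-estradiol as the ER stimulus; nearly all actives have a fitted effect of over 45% in size.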 Further: potency means the concentration at half of the fitted maximal effect.
For a further assay, the target named is Aromatase (Homo sapiens) (UniProt P11511). Description: qHTS assay to identify aromatase inhibitors (AID 743083). Further: nearly all actives have a fitted effect of over 55% in size. Further: potency means the concentration at half of the fitted maximal effect.
Aromatase (Homo sapiens), sequence (P11511 whole entry, looked up): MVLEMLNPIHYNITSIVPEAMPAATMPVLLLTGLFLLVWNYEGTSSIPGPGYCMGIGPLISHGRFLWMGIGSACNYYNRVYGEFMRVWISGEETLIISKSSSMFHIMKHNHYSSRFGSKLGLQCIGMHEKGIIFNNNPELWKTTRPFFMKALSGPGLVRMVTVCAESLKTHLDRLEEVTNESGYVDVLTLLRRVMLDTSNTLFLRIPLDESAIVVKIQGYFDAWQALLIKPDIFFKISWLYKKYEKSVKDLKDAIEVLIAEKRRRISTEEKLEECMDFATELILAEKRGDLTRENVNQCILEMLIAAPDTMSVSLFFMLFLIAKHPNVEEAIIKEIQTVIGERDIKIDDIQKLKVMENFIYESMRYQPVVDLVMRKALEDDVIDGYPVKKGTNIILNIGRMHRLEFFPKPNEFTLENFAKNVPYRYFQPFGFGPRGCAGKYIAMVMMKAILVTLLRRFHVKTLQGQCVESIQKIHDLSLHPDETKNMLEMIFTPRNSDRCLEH
The nature of assay [12]: qHTS assay to identify aromatase inhibitors - cell viability counter screen (AID 743084). Further: potency means the concentration at half of the fitted maximal effect.
Assay [13] is described as follows: qHTS assay for identifying genotoxic compounds that show differential cytotoxicity against isogenic chicken DT40 cell lines with known DNA damage response pathways - Rad54/Ku70 mutant cell line (AID 743015). Further: nearly all actives have a fitted effect of over 60% in size. Further: potency means the concentration at half of the fitted maximal effect.
The target of assay [14] is Androgen receptor (Homo sapiens) (UniProt P10275). As to the kind of experiment: qHTS assay to identify small molecule agonists of the androgen receptor (AR) signaling pathway (AID 743036; active means well fitted activation curve with a large enough effect in the signal ratio in the repeat runs, with a control signal flat, not every such curve was filed as active; inconclusive means weak or mixed curves, or effect the other way; inactive means no such curve, though single readings can be large or run the other way; the % refers to the signal ratio; further: potency means the concentration at half of the fitted maximal effect). In outline:
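Activation was read as beta-lactamase FRET signal from LiveBLAzer B/G substrate, added for 2 h at room temperature. Before that, GeneBLAzer AR-UAS-bla GripTite (HEK293) cells had 16 h compound exposure at 37C.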

Assay [15] shares this target. Description: qHTS assay to identify small molecule antagonists of the androgen receptor (AR) signaling pathway using the MDA cell line (AID 743042; further: nearly all actives have a fitted effect of over 55% in size; further: potency means the concentration at half of the fitted maximal effect). Put shortly:
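MDA-kb2 breast carcinoma cells carrying MMTV-luciferase (AR/GR responsive) were co-treated with compounds and the agonist R1881 for 16 h at 37C. Inhibition read as ONE-Glo luminescence; CellTiter-Fluor fluorescence measured in parallel for cytotoxicity.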

A short description of assay [16]: qHTS assay to identify small molecule antagonists of the estrogen receptor alpha (ER-alpha) signaling pathway using the BG1 cell line (AID 743080; calls by dose curve; further: nearly all actives have a fitted effect of over 25% in size; further: potency means the concentration at half of the fitted maximal effect). In outline:
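Antagonist mode: compounds in DMSO were pinned onto BG1-Luc-4E2 cells alongside 17beta-estradiol agonist, incubated 21.5 h, and ERE-driven luciferase measured with ONE-Glo. Cytotoxicity was multiplexed using CellTiter-Fluor fluorescence.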

Assay [17] concerns the target Estrogen receptor (Homo sapiens) (UniProt P03372). Description: qHTS assay to identify small molecule antagonists of the estrogen receptor alpha (ER-alpha) signaling pathway (AID 743069; active means well fitted curve in the direction sought with a large enough effect in the signal ratio in the repeat runs, not every such curve was filed as active; inconclusive means weak or mixed curves, or effect the other way; inactive means no such curve, though single readings can be large or run the other way; the % refers to the signal ratio; further: potency means the concentration at half of the fitted maximal effect). In outline:
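Beta-lactamase FRET fluorescence is read after 2 hr at room temperature with LiveBLAzer B/G substrate. Before that, ER-alpha-bla HEK293 cells sit 4 hr after plating, then receive compound plus 17beta-estradiol and incubate 18 hr at 37C.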

For assay [18] the target is unchanged. Description: qHTS assay to identify small molecule agonists of the estrogen receptor alpha (ER-alpha) signaling pathway using the BG1 cell line (AID 743079). Further: nearly all actives have a fitted effect of over 20% in size. Further: potency means the concentration at half of the fitted maximal effect.

Where “and” joins values, the source holds several entries; their conditions need not be identical. Equal entries are not always repeated. A structure can be active in one record and inactive in another. Calls of active or inactive are those of the source. Unless noted, the call rests on the fitted dose curve; in most records, active means well fitted curve in the direction sought with a large enough effect in the repeat runs; inconclusive means weak or mixed curves; inactive means no such curve, though single readings can be large; an effect the other way counts as inactive or inconclusive.

Androgen receptor (Homo sapiens), sequence (P10275 whole entry, looked up): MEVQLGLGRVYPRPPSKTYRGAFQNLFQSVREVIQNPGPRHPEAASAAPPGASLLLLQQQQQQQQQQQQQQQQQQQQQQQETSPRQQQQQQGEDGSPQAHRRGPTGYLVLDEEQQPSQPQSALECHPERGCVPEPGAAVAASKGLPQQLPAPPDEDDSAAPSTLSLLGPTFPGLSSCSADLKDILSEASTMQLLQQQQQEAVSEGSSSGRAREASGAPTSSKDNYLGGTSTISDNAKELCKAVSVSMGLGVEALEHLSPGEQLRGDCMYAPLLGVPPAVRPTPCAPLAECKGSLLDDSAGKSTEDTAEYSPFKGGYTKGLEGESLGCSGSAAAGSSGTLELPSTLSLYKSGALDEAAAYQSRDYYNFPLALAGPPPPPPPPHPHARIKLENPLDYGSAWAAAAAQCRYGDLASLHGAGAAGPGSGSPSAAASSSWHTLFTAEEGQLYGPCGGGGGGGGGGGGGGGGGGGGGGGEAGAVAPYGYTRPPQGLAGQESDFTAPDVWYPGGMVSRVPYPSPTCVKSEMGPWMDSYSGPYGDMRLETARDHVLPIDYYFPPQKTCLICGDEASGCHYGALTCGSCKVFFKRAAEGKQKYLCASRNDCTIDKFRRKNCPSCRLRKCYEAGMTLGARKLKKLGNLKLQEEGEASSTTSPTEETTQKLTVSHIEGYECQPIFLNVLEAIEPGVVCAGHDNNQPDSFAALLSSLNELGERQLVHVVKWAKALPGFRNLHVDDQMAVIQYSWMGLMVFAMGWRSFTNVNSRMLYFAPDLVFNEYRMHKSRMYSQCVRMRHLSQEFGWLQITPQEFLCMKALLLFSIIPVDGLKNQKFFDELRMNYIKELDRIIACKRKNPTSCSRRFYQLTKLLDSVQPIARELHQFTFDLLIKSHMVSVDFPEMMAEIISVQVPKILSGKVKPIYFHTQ

Consider `S=C=Nc1cccc2ccccc12`, for which the Potency entry in [1], in assay [3], in assay [4], in assay [5], in [6] and in [7] was “inactive” each time. Moreover, the Potency entry in assay [9], in [10] and in [11] was “inactive” in each case. The Potency in assay [2] is 60.5 µM (active); with Aromatase (Homo sapiens), 27 µM (active); in assay [12], 30.3 µM (active). Besides, the compound was classed as inactive in [8].

Consider `ClC1=C(Cl)C2(Cl)C3C(Cl)C(Cl)CC3C1(Cl)C2(Cl)Cl` (configuration not stated), for which the Potency result in assay [1], in [14], in [4], in assay [5], in [15] and in assay [11] was “inactive” each time. For the same compound, the Potency was 30.6 µM (active) in assay [2]; 24.3 µM (active) in [13]; 49 µM (active) in assay [3]; 21.6 µM (active) and 24.3 µM (active) in assay [6]; 24.3 µM (active) in [7]; 54.8 µM [inconclusive] (active) in assay [10]. For the same compound, the Potency with Aromatase (Homo sapiens) was 68.4 µM (active). In assay [8], the compound was classed as inactive.

On to `C[C@]12Cc3nonc3C[C@@H]1CC[C@@H]1[C@@H]2CC[C@@]2(C)[C@H]1CC[C@]2(C)O`, for which the Potency result in [1], in assay [5], in [9], in assay [11] and in [12] was “inactive” throughout. Moreover, the Potency in assay [2] was 13.3 µM (active); in [13], 18.8 µM (active); in assay [14], 0.0038 µM (active); in assay [4], 0.0019 µM (active); in assay [15] it was 29.8 µM (active); in [6] it was 29.8 µM (active). The Potency was 13.3 µM (active) in assay [7] and 29.8 µM (active) in [16].

Regarding `CN(C)C(=S)S`, the Potency result in assay [1], in assay [9] and in assay [11] was “inactive” each time. Also, the Potency in [2] is 1.21 µM (active) and 1.72 µM (active); in assay [13] it was 1.36 µM (active) and 2.17 µM (active); in assay [3], 15.8 µM (active) and 1.54 µM (active) and 9.77 µM (active); in [6], “inactive and 27.1 µM (active) and 2.73 µM (active)”; with Aromatase (Homo sapiens), 8.81 µM (active) and 607 nM (active) and 1.72 µM (active); in assay [12] it was 14 µM (active) and 764 nM (active) and 4.86 µM (active).

Consider `c1ccc(Nc2ccc3ccccc3c2)cc1`, for which the Potency result in assay [1], in assay [5], in assay [17], in assay [9], in assay [10] and in [11] was “inactive” throughout. For the same compound, in the assay with Aromatase (Homo sapiens), the Potency entry was “inactive”. The Potency in assay [2] was 54.2 µM (active); in assay [13] it was 60.8 µM (active); in assay [6] it was 60.8 µM (active); in assay [18], 19.2 µM (active) and 9.69 µM (active); in assay [12], 54.2 µM (active). The call in assay [8] was inactive.

`COC(=O)N(C(=O)N1CO[C@@]2(C(=O)OC)Cc3cc(Cl)ccc3C2=N1)c1ccc(OC(F)(F)F)cc1`: the Potency result in [1], in [3], in assay [4], in [5], in [6] and in [9] was “inactive” in each case. Moreover, the Potency entry in assay [16], in [11] and in [12] was “inactive” in each case. Also, the Potency in assay [2] is 14.8 µM (active); in assay [13], 9.36 µM (active); in assay [15], 23.5 µM (active); in assay [17], 47.3 µM [cytotoxic] (active). Moreover, the compound was called inactive in assay [8].

For the compound `CC(C)(C)c1ccc(CSc2cnn(C(C)(C)C)c(=O)c2Cl)cc1`, the Potency entry in assay [1] and in [12] was “inactive” in each case. The Potency was 0.0193 µM (active) in assay [2]; 0.0109 µM (active) in assay [13]; 0.0306 µM (active) in assay [5]; 54.5 µM (active) in assay [6]; 0.0055 µM [inconclusive] (active) in [17]; 0.0109 µM (active) in [16]. Moreover, the Potency in assay [11] is 27.3 µM (active); with Aromatase (Homo sapiens) it was 61.1 µM (active).

In the case of `ClCc1ccc(Cl)cc1Cl`, the Potency entry in [1], in assay [2], in assay [13], in assay [3], in assay [5] and in [6] was “inactive” each time. For the same compound, the Potency entry in assay [7], in assay [17], in [9], in assay [10], in assay [18] and in [16] was “inactive” in each case. For the same compound, the Potency entry (in [11]; in the assay with Aromatase (Homo sapiens); in assay [12]) was “inactive” each time. Further, the compound was classed as inactive in assay [8].
